Test results from PubChem BioAssay AID1159580 (chemical genetic matrix, 2015).
Out of some 5,500 compounds screened, about 2,000 (36%) were called active. Another 18% or so got no clear call; they are omitted. Cut-off read from the data, not from the text of the source: active = normalized growth mostly below about 0.91 (no sharp cut-off); inconclusive = no clear call, values can overlap the other calls; inactive = mostly above about 0.92. Some of the results follow.

Test: chemical genetic growth profiling, strain panel (AID 1159580);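 note: tested at 20 µM; growth read once vehicle control cultures reached saturation at 30 °C; 1 = growth at the plate median or of vehicle wells; lower values mean less growth of the strain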
Settings: growth OD

Measured: normalized growth

COc1cc(C/C=C/c2ccccc2)c(OC)cc1O
active: S. cerevisiae deletion strains, locus YLR371W, strain rom2, stronger effect = lower value 0.849 | S. cerevisiae deletion strains, locus YNL071W, strain lat1, stronger effect = lower value 0.866 | S. cerevisiae deletion strains, locus YNL250W, strain rad50, stronger effect = lower value 0.898 | S. cerevisiae deletion strains, locus YPL106C, strain sse1, stronger effect = lower value 0.847 | S. cerevisiae deletion strains, locus YPR141C, strain kar3, stronger effect = lower value 0.914
inactive: S. cerevisiae deletion strains, locus YJR066W, strain TOR1, stronger effect = lower value 0.989 | S. cerevisiae deletion strains, locus YJR075W, strain HOC1, stronger effect = lower value 0.935 | S. cerevisiae deletion strains, locus YKL009W, strain mrt4, stronger effect = lower value 1.01 | S. cerevisiae deletion strains, locus YKL068W, stronger effect = lower value 0.954 | S. cerevisiae deletion strains, locus YKL085W, strain MDH1 (second series), stronger effect = lower value 0.965 | S. cerevisiae deletion strains, locus YKL085W, strain MDH1, stronger effect = lower value 0.965 | S. cerevisiae deletion strains, locus YKL160W, strain elf1, stronger effect = lower value 0.95 | S. cerevisiae deletion strains, locus YKR001C, strain vps1, stronger effect = lower value 0.969 | S. cerevisiae deletion strains, locus YKR026C, strain gcn3, stronger effect = lower value 0.956 | S. cerevisiae deletion strains, locus YKR091W, strain srl3, stronger effect = lower value 0.954 | S. cerevisiae deletion strains, locus YLL001W, strain dnm1, stronger effect = lower value 0.926 | S. cerevisiae deletion strains, locus YLL026W, stronger effect = lower value 0.962 | S. cerevisiae deletion strains, locus YLL041C, strain sdh2, stronger effect = lower value 0.949 | S. cerevisiae deletion strains, locus YLR027C, strain aat2, stronger effect = lower value 0.942 | S. cerevisiae deletion strains, locus YLR039C, strain RIC1, stronger effect = lower value 0.91 | S. cerevisiae deletion strains, locus YLR058C, strain SHM2, stronger effect = lower value 0.987 | S. cerevisiae deletion strains, locus YLR102C, strain apc9, stronger effect = lower value 0.964 | S. cerevisiae deletion strains, locus YLR113W, strain HOG1, stronger effect = lower value 1.01 | S. cerevisiae deletion strains, locus YLR221C, strain rsa3, stronger effect = lower value 1 | S. cerevisiae deletion strains, locus YLR258W, strain gsy2, stronger effect = lower value 0.943 | S. cerevisiae deletion strains, locus YLR262C, strain YPT6 (second series), stronger effect = lower value 0.95 | S. cerevisiae deletion strains, locus YLR262C, strain YPT6, stronger effect = lower value 0.967 | S. cerevisiae deletion strains, locus YLR268W, strain sec22, stronger effect = lower value 1 | S. cerevisiae deletion strains, locus YLR320W, strain mms22, stronger effect = lower value 0.982 | S. cerevisiae deletion strains, locus YLR330W, strain CHS5, stronger effect = lower value 0.964 | S. cerevisiae deletion strains, locus YLR342W, strain FKS1 (second series), stronger effect = lower value 1.05 | S. cerevisiae deletion strains, locus YLR342W, strain FKS1, stronger effect = lower value 0.949 | S. cerevisiae deletion strains, locus YLR357W, strain rsc2, stronger effect = lower value 0.883 | S. cerevisiae deletion strains, locus YLR370C, strain arc18, stronger effect = lower value 0.965 | S. cerevisiae deletion strains, locus YLR384C, strain iki3, stronger effect = lower value 0.98 | S. cerevisiae deletion strains, locus YLR418C, strain cdc73, stronger effect = lower value 0.883 | S. cerevisiae deletion strains, locus YML016C, strain PPZ1, stronger effect = lower value 0.963 | S. cerevisiae deletion strains, locus YML032C, strain rad52, stronger effect = lower value 1.02 | S. cerevisiae deletion strains, locus YML120C, strain ndi1, stronger effect = lower value 0.922 | S. cerevisiae deletion strains, locus YML124C, strain tub3, stronger effect = lower value 0.941 | S. cerevisiae deletion strains, locus YMR058W, strain fet3, stronger effect = lower value 0.923 | S. cerevisiae deletion strains, locus YMR078C, strain ctf18, stronger effect = lower value 0.956 | S. cerevisiae deletion strains, locus YMR125W, strain sto1, stronger effect = lower value 0.898 | S. cerevisiae deletion strains, locus YMR129W, stronger effect = lower value 0.96 | S. cerevisiae deletion strains, locus YMR205C, strain PFK2, stronger effect = lower value 0.914 | S. cerevisiae deletion strains, locus YMR223W, strain ubp8, stronger effect = lower value 0.983 | S. cerevisiae deletion strains, locus YMR231W, strain pep5, stronger effect = lower value 0.978 | S. cerevisiae deletion strains, locus YMR307W, strain GAS1, stronger effect = lower value 1.04 | S. cerevisiae deletion strains, locus YNL067W, strain RPL9B, stronger effect = lower value 0.966 | S. cerevisiae deletion strains, locus YNL128W, strain TEP1, stronger effect = lower value 0.944 | S. cerevisiae deletion strains, locus YNL183C, strain NPR1, stronger effect = lower value 1 | S. cerevisiae deletion strains, locus YNL209W, strain ssb2, stronger effect = lower value 0.97 | S. cerevisiae deletion strains, locus YNL233W, strain BNI4, stronger effect = lower value 0.945 | S. cerevisiae deletion strains, locus YNL248C, strain rpa49, stronger effect = lower value 0.95 | S. cerevisiae deletion strains, locus YNL271C, strain bni1, stronger effect = lower value 0.926 | S. cerevisiae deletion strains, locus YNL298W, strain CLA4, stronger effect = lower value 0.986 | S. cerevisiae deletion strains, locus YNL307C, strain MCK1, stronger effect = lower value 0.955 | S. cerevisiae deletion strains, locus YNL322C, strain KRE1 (second series), stronger effect = lower value 0.969 | S. cerevisiae deletion strains, locus YNL322C, strain KRE1, stronger effect = lower value 0.962 | S. cerevisiae deletion strains, locus YNR049C, strain mso1, stronger effect = lower value 0.962 | S. cerevisiae deletion strains, locus YNR052C, strain pop2, stronger effect = lower value 0.969 | S. cerevisiae deletion strains, locus YOL006C, strain TOP1, stronger effect = lower value 1.23 | S. cerevisiae deletion strains, locus YOL012C, strain htz1 0.65 | S. cerevisiae deletion strains, locus YOL147C, strain pex11, stronger effect = lower value 0.963 | S. cerevisiae deletion strains, locus YOR001W, strain rrp6, stronger effect = lower value 0.982 | S. cerevisiae deletion strains, locus YOR061W, strain CKA2, stronger effect = lower value 0.965 | S. cerevisiae deletion strains, locus YOR069W, strain VPS5, stronger effect = lower value 0.955 | S. cerevisiae deletion strains, locus YOR070C, strain gyp1, stronger effect = lower value 0.981 | S. cerevisiae deletion strains, locus YOR080W, strain dia2, stronger effect = lower value 0.959 | S. cerevisiae deletion strains, locus YOR083W, strain WHI5, stronger effect = lower value 0.934 | S. cerevisiae deletion strains, locus YOR106W, strain vam3, stronger effect = lower value 0.882 | S. cerevisiae deletion strains, locus YOR136W, strain idh2, stronger effect = lower value 0.963 | S. cerevisiae deletion strains, locus YOR144C, strain elg1, stronger effect = lower value 0.971 | S. cerevisiae deletion strains, locus YOR184W, strain ser1, stronger effect = lower value 1.08 | S. cerevisiae deletion strains, locus YOR231W, strain MKK1, stronger effect = lower value 1.07 | S. cerevisiae deletion strains, locus YOR265W, strain rbl2, stronger effect = lower value 0.955 | S. cerevisiae deletion strains, locus YOR270C, strain vph1, stronger effect = lower value 0.924 | S. cerevisiae deletion strains, locus YOR290C, strain snf2, stronger effect = lower value 0.902 | S. cerevisiae deletion strains, locus YOR316C, strain cot1, stronger effect = lower value 0.95 | S. cerevisiae deletion strains, locus YPL051W, strain arl3, stronger effect = lower value 0.937 | S. cerevisiae deletion strains, locus YPL055C, strain LGE1, stronger effect = lower value 1.01 | S. cerevisiae deletion strains, locus YPL078C, strain atp4, stronger effect = lower value 0.916 | S. cerevisiae deletion strains, locus YPL240C, strain hsp82, stronger effect = lower value 0.963 | S. cerevisiae deletion strains, locus YPL256C, strain CLN2, stronger effect = lower value 1.03 | S. cerevisiae deletion strains, locus YPR119W, strain clb2, stronger effect = lower value 0.946 | S. cerevisiae deletion strains, locus YPR163C, strain tif3, stronger effect = lower value 0.98 | S. cerevisiae deletion strains, locus YPR167C, strain met16, stronger effect = lower value 0.959 | S. cerevisiae deletion strains, strain wtn01, stronger effect = lower value 1.02 | S. cerevisiae strains, strain wild type, stronger effect = lower value 0.98
